Measurements: PubChem BioAssay AID686970 (National Center for Advancing Translational Sciences (NCATS), 2013)
About 6,000 (1.7%) of roughly 360,000 compounds were called active. Inconclusive results (about 8%) are left out. The list comes from a sample in which actives are over-represented; it also holds similar structures and randomly drawn compounds. Unmarked numbers belong to inactive results. The call rests on the fitted dose curve; in most records, active means well fitted cell-killing curve with a large enough effect; inconclusive means small, poorly fitted or top-dose-only effect, or effect the other way; inactive means flat fitted curve, though single readings scatter.

experiment: qHTS for induction of synthetic lethality in tumor cells producing 2HG: qHTS for the HT-1080-NT fibrosarcoma cell line; settings: HT-1080-NT fibrosarcoma viability, CellTiter-Glo ATP luminescence, 48 h; series mostly up to 46.1 µM; activity, negative = less viability: at the top concentration; further: nearly all actives have a fitted effect of over 55% in size
Description: Unbiased genomic sequencing for 22 glioma genomes found recurrent mutation of IDH1 on chromosome 2q33, a gene encoding the cytosolic isoform of IDH1 associated with the tricarboxylic acid cycle (TCA) that catalyzes the oxidative decarboxylation of isocitrate, yielding alpha-ketoglutarate and CO2 via NADP+ to NADPH conversion. Subsequent studies confirmed the recurrent IDH mutations in up to 70% of secondary gliomas and in 10% of AML cases. In addition, the somatic mutation of cancer-associated IDH1 is a point mutation resulting in various amino-acid substituents at Arginine132 (IDH1 R132), a key residue found in the enzyme's active site that when mutated, results in the loss-of-function in metabolizing isocitrate but confers a gain-of-function to produce the oncometabolite 2-hydroxyglutarate (2HG). This in effect defines IDH1 as an oncogene and provides an extraordinary opportunity to discover chemical probes against mutant IDH1 that may translate into much needed new therapies for glioma and AML patients.
This assay aims to perform a synthetic lethal screen for chemical probes specific for 2HG-producing tumor cells using matched paired cell lines (1) HT-1080-NT fibrosarcoma cell line that overproduces 2HG and (2) HT-1080-IDH1KD cell line which has IDH1 expression knocked-down. Desirable compounds are toxic to the NT fibrosarcoma cells but not to the IDH1KD cell line. The data in this AID corresponds to the results of the qHTS against the HT-1080-NT fibrosarcoma cell line.
[1] Dang L, Jin S, Su SM. IDH mutations in glioma and acute myeloid leukemia. Trends of Mol Med. 2010; 16(9): 387-97.
[2] Dang L et al. Cancer-associated IDH1 mutations produce 2-hydroxyglutarate. Nature. 2010; 465(7300):966.
NIH Molecular Libraries Probe Production Centers Network [MLPCN]
NIH Chemical Genomics Center [NCGC]
Assay Submitter (PI): Lenny Dang Ph.D., Agios Pharmaceuticals
Suspensions of trypsinized HT-1080-NT cells were dispensed into white, tissue culture-treated, solid 1536-well plates at 5uL/well (750 cells/well final concentration) in RPMI medium supplemented with 5% FBS. Plates were incubated at 37 degrees C for 2 hours, after which 23 nL of compounds or DMSO were delivered to each well using a pin tool. Plates were then incubated at 37 degrees C for an additional 48 hours. CellTiter-Glo viability reagent (Promega) was dispensed into wells (2.5uL/well) and incubated at room temperature for 10 minutes. The plates were measured on a PerkinElmer ViewLux plate reader for luminescent signal (clear filter, 1 sec exp). DMSO-treated control wells and media-only (no cells) control wells were used to normalize %Activity of identified toxic compounds; DMSO-treated wells corresponded to 0%Activity (100% viability), while media-only controls were used to normalize 100%Activity (0% viability).
Concentration-response curves were fitted to the signals arising from the resulting luminescence. The concentration-effect curves were then classified based on curve quality (r2), response magnitude and degree of measured activity, and compounds were subsequently categorized based on their curve class.
Potency means the concentration at half of the fitted maximal effect.

Structure (SMILES)	Potency	activity, negative = less viability
CCOP(=S)(OCC)C(O)CCCCCn1c(=O)c(F)cn(C2CCCO2)c1=O (stereo not given)		10.4%
COC(=O)C1=C(c2ccc(OCc3ccccc3)cc2)C[C@@H]2CC[C@H]1N2C(=O)NCc1ccc(Cl)cc1		7.67%
CCOC(=O)C1CN(C)CCC1=O (stereo not given)		5.26%
CC(=O)OC1C2(CC3N4C(=O)C5(CO)SSC4(CC31O)C(=O)N5C)OC(C)C(C)(C)C2=O (stereo not given)	0.651 µM (active)	
CC1CCCN1CCC(C(N)=O)(c1ccccc1)c1ccccc1 (stereo not given)		-2.83%
COC1=C[C@@H]2[C@@H]3Cc4ccc(OC)c(O)c4[C@]2(CCN3C)CC1=O		8.69%
COc1cc(Cn2c(N)c(C(=O)NCc3ccco3)c3nc4ccccc4nc32)cc(OC)c1OC	12.6 µM (active)	
COC(=O)C1=C(c2ccc(OCc3ccccc3)cc2)C[C@@H]2CC[C@H]1N2C(=O)NCc1cccc(F)c1		-7.63%
Oc1cc2c(cc1CN1CCN(c3ccccc3)CC1)OCO2		8.84%
COc1ccc2c(c1O)-c1cccc3c1[C@@H](C2)N(C)CC3		0.405%
CN(C)CC1Oc2ccccc2OC1(O)c1ccccc1 (stereo not given)	8.2 µM (active)	
O=[N+]([O-])c1ccc(Cl)c(Cl)c1		13.2%
C=Cn1ccnc1P(=S)(c1cc(N(CC)CC)ns1)c1nccn1C=C		-22%
COc1ccccc1OC(=O)c1ccc(C)c(S(=O)(=O)N2CCOCC2)c1		-2.07%
Nc1ccc(Cc2ccc(N)c(Cl)c2)cc1Cl		-19%
CCOC(=O)CNC(=O)N1Cc2cc(N3CCCCC3)ccc2-n2nncc2C1		13%
O=c1c2ccccc2nc(/C=C/c2ccco2)n1-c1ccccc1O		-24.6%
COC(=O)CN(CCCl)P1(=O)OCCCN1CCCl (stereo not given)		23%
CCC1(C)CC(CCNCc2ccc(N(C)C)cc2)(c2ccc(F)cc2)CCO1 (stereo not given)		-21.8%
COc1cc(C2c3cc4c(cc3C(O)C3COC(=O)C23)OCO4)cc(OC)c1OC (stereo not given)	0.0058 µM (active)	

Structure (SMILES)	Potency	activity, negative = less viability
Cc1c(Oc2cc(NN3CCCCC3)c([N+](=O)[O-])cc2[N+](=O)[O-])cccc1[N+](=O)[O-]		11%
O=P(OC1=CCCCC1)(c1ccccc1)c1ccccc1		0.74%
C[C@H]1CN([C@@H](C)CO)C(=O)CCCn2nncc2CO[C@H]1CN(C)C(=O)Oc1ccccc1		8.98%
O=C(NC1CCCCC1)N1Cc2cc(N3CCCCC3)ccc2-n2nncc2C1		9.74%
COC1C(O)C(C)OC(OC2CCC3(C=O)C(CCC4C3CCC3(C)C(C5=CC(=O)OC5)CCC43O)C2)C1O (stereo not given)	0.206 µM (active)	
CC1([N+](=O)[O-])COP(=O)(Nc2ccc(F)cc2)OC1 (stereo not given)		6.83%
CCCC(C)n1[nH]c(=O)c2c1NC(=O)CSC2c1ccc(OC)c(OC)c1 (stereo not given)		0.635%
CCOC(=O)[C@]12Cc3ccccc3[C@H]1N(C1CCCCC1)C(=O)c1cc(OC)ccc12	5.8 µM (active)	
O=C1C2CCN(CC2)C1(CO)CO		1.59%
Cc1nc2ccccc2c(=O)n1-c1ccc(Cl)cc1Cl		-2.24%
Cc1ccc(Cn2nnnc2CN2CCC(n3nnc4ccccc43)CC2)cc1		-22.7%
C[C@]12CCC3C(CC[C@H]4C[C@@H](O)CC[C@]34C)C1CC[C@@H]2O (stereo not given in full)		-1.7%
COC(=O)C1=C(c2ccccc2)C[C@@H]2CC[C@H]1N2C(=O)NCc1ccco1		10.9%
COc1ccc2c3c1O[C@H]1C[C@@H](O)C=C[C@@]31CCN(C)C2	8.2 µM (active)	
Cc1ncoc1C(=O)NCC1=C(c2cccc3ccccc23)C[C@@H]2CC[C@H]1N2Cc1ccco1		-7.65%
COc1ccc(NC(=O)N2Cc3ccccc3-n3nncc3C2)cc1		4.07%
COc1ccc(CCn2c(O)c(C=NC3CC3)c(=O)[nH]c2=O)cc1OC		0.249%
CC(=O)c1c(O)n(C2CCCCCC2)c(=O)[nH]c1=O		-4.72%
CCCCCCCCCCCCn1ccc(=N)cc1	2.59 µM (active)	
COc1cc(C(=O)N2Cc3ccc(Br)cc3-n3nncc3C2)cc(OC)c1OC		28.4%
